Ba/F3 V617F tox = reduced viability of JAK2V617F-dependent Ba/F3 cells, primary screen, JAK2V617F inhibitor project, cell-based, Ba/F3 EpoR-JAK2V617F, luminescence. ATP luminescence. inhibition, % at 5.6 µM. 220,000 compounds, 1.1% hits. AID 1446, 2008;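 active = inhibition above the campaign mean plus 3 SD over all tested compounds, cut at about 24% in these data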;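 also: cytokine-independent growth of Ba/F3 cells driven by EpoR plus mutant JAK2; 0% = DMSO-treated cells and 100% = JAK inhibitor I control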
APP transl inh = inhibitors of APP translation via 5'UTR reporter, primary screen, APP 5'UTR luciferase, SH-SY5Y cells | SH-SY5Y APP 5'UTR-luciferase reporter, luminescence | inhibition, % at 2 µM | 190,000 compounds, 0.82% hits | AID 1285, 2008;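 active = inhibition above a set limit, derived from the sample mean plus 3 SD, cut at about 45% in these data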
KLF5 inhibitor = KLF5 expression inhibitors, primary screen, DLD-1 cells, luminescence; DLD-1 KLF5 promoter-luciferase reporter; inhibition, % at 5 µM; 290,000 compounds, 0.23% hits;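 active = inhibition above a per-plate limit of that plate's mean compound inhibition plus 3 SD, cut at about 60% in these data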;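 also: 0% = DMSO wells and 100% = LY294002 at 200 µM; higher means less KLF5 promoter-driven luciferase light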
IEC-6 tox = cytotoxicity in IEC-6 intestinal epithelial cells, primary screen, cytotoxicity control for KLF5 inhibitor project, cell-based, luminescence; IEC-6 cytotoxicity, luminescence viability; inhibition, % at 5 µM; 290,000 compounds, 0.78% hits; AID 1825, 2009;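 also: 0% = plate median of test compound wells and 100% = cytotoxic reference compound wells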
aSyn UTR inh = MLPCN primary screen, SNCA 5' untranslated region. alpha-synuclein 5'UTR reporter, inhibitor activity. inhibition, % (tested at 7.5 µM). 300,000 compounds, 0.82% hits; in the data active = inhibition above about 60%;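 also: H4 neuroglioblastoma cells stably carrying SNCA 5'UTR luciferase fusion; 0% = DMSO wells and 100% = positive control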
BaF3 tox = parental Ba/F3 cell viability inhibition, counter-screen for JAK2V617F inhibitor project, murine pro-B, CellTiter-Glo luminescence; CellTiter-Glo ATP luminescence; inhibition, % at 5.6 µM; 220,000 compounds, 1.1% hits; AID 1486, 2009;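 active = inhibition above a per-campaign cutoff, the mean inhibition of all tested compounds plus 3 SD, cut at about 27% in these data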;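 also: 0% = DMSO wells and 100% = JAK Inhibitor I control wells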
IEC-6 tox confirm = cytotoxic compounds in IEC-6 epithelial cells, confirmation, cytotoxicity control, cell-based, luminescence. shares compounds with IEC-6 tox. IEC-6 rat intestinal epithelial viability. inhibition, % at 5 µM. 1,900 compounds, 63% hits. AID 1907, 2009;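 also: 0% = vehicle and 100% = reference cytotoxic drug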
Numbers without * were called inactive. A selection: hits, their analogues and other compounds. The true share with any hit is near 2.2%. Rule as the data show it, unless noted: active = inhibition above about 22%; inactive = the rest.

Results for COc1ccc(CNC(=O)Cn2cccc2C(=O)c2ccccc2)cc1 ?
KLF5 inhibitor: -59.1; IEC-6 tox: -1.1; aSyn UTR inh: -68.8

How did CC(C)Oc1cccc(C(=O)C2CCCN(C(=O)CCn3cnnn3)C2)c1 (stereo not drawn) do in these assays?
Ba/F3 V617F tox: -0.1; APP transl inh: -5.0; KLF5 inhibitor: -23.0; IEC-6 tox: -1.0; aSyn UTR inh: 4.5; BaF3 tox: 1.8

Results for COc1ccc2oc(=O)c(/C(C)=N/Nc3nc(-c4cc(C)ccc4C)cs3)cc2c1 ?
Ba/F3 V617F tox: -3.3; APP transl inh: 6.7; KLF5 inhibitor: -18.3; IEC-6 tox: -1.6; aSyn UTR inh: 26.3; BaF3 tox: -0.7

What do the screens show for `CC(C)(C)c1ccc(OCCC(=O)OCC(=O)Nc2cccnc2Cl)cc1`?
aSyn UTR inh: -11.3

What do the screens show for `CCOC(=O)C1=C(COC(=O)C(CC)Oc2ccccc2)NC(=O)NC1C` (stereo not drawn)?
aSyn UTR inh: 6.3

Results for Cc1cc(C)n(/N=C/c2cccs2)c(=O)c1C#N ?
Ba/F3 V617F tox: 3.1; APP transl inh: -0.5; KLF5 inhibitor: -30.9; IEC-6 tox: 70.6*; aSyn UTR inh: -11.6; BaF3 tox: 1.7; IEC-6 tox confirm: 4.7

What do the screens show for `NS(=O)(=O)c1ccc(NC(=O)COc2ccc(S(=O)(=O)N3CCCC3)cc2)cc1`?
KLF5 inhibitor: -23.2; IEC-6 tox: -0.4; aSyn UTR inh: 3.9

Results for COc1ccc(C2C(C(=O)Nc3cc(OC)c(OC)c(OC)c3)c3ccccc3C(=O)N2C)cc1 (stereo not drawn) ?
Ba/F3 V617F tox: 41.4*; APP transl inh: 69.0*; KLF5 inhibitor: 38.5; IEC-6 tox: 58.9*; aSyn UTR inh: 97.9*; BaF3 tox: 61.0*; IEC-6 tox confirm: 59.9*

How did COc1ccc(OC)c(-c2cc(-c3cccnc3)nc(N)c2C#N)c1 do in these assays?
Ba/F3 V617F tox: 84.5*; KLF5 inhibitor: 30.1; IEC-6 tox: 34.7*; aSyn UTR inh: 0.0; BaF3 tox: 44.9*; IEC-6 tox confirm: 52.3*

What do the screens show for `COc1cc(/C=C(\C#N)c2ccccn2)cc(OC)c1O`?
Ba/F3 V617F tox: 5.7; KLF5 inhibitor: 4.7; IEC-6 tox: 0.0; aSyn UTR inh: -48.9; BaF3 tox: -1.3

What do the screens show for `C=CCOc1ccc(C(=O)Nc2ccccc2C(=O)NCc2cccnc2)cc1`?
KLF5 inhibitor: 47.2; IEC-6 tox: 39.3*; aSyn UTR inh: -51.8; IEC-6 tox confirm: 25.7*

What do the screens show for `O=S(=O)(c1ccc2c(c1)nc(COc1ccc(Cl)cc1)n2CC1CCCO1)N1CCOCC1` (stereo not drawn)?
Ba/F3 V617F tox: 33.2*; APP transl inh: -3.7; KLF5 inhibitor: -15.1; IEC-6 tox: 36.7*; aSyn UTR inh: 38.5; BaF3 tox: 56.4*; IEC-6 tox confirm: -7.7

What do the screens show for `Cc1cc(OC(=O)c2ccc3ccccc3c2)c([N+](=O)[O-])c(=O)[nH]1`?
Ba/F3 V617F tox: -4.5; APP transl inh: 2.3; KLF5 inhibitor: -8.2; IEC-6 tox: -0.7; aSyn UTR inh: 3.3; BaF3 tox: 2.6

What do the screens show for `O=C(Nc1ccc(Cc2ccncc2)cc1)c1ccc([N+](=O)[O-])o1`?
KLF5 inhibitor: -21.9; IEC-6 tox: 51.4*; aSyn UTR inh: -150.3; IEC-6 tox confirm: 18.2

Results for COc1ccc(CC(=O)NCc2ccccc2)cc1 ?
KLF5 inhibitor: 44.7; IEC-6 tox: 50.0*; aSyn UTR inh: -154.2; IEC-6 tox confirm: 37.1*

How did O=C1C=C(NCCN2CCOCC2)C(=O)c2cnccc21 do in these assays?
Ba/F3 V617F tox: 7.7; APP transl inh: 12.7; KLF5 inhibitor: 29.7; IEC-6 tox: 99.3*; aSyn UTR inh: 131.5*; BaF3 tox: 10.5; IEC-6 tox confirm: 100.4*

What do the screens show for `CN(CC1CCCO1)S(=O)(=O)c1ccc(C(=O)Nc2nc(-c3ccccn3)cs2)cc1` (stereo not drawn)?
Ba/F3 V617F tox: 70.0*; APP transl inh: 74.0*; KLF5 inhibitor: 56.5; IEC-6 tox: 57.4*; BaF3 tox: 61.0*; IEC-6 tox confirm: 52.0*

Bioassay records as filed in PubChem.
